Pf growth 96h: P. falciparum growth inhibition at 96 hour, primary screen for plastid delayed-death inhibitors | P. falciparum luciferase reporter growth, 96 h | Potency, µM (series often up to 28.7 µM), for the others: at the highest dose activity change, negative = inhibition, usual class: inhibitors | hit rate 6.9% among 320,000 | AID 504834; active = well fitted inhibition curve with a large enough effect; inconclusive = small, poorly fitted or top-dose-only effect, or another doubt; inactive = no such curve, though single readings can be large or run the other way; also: potency is read from the fitted curve at half-maximal effect; % is scaled to controls: 0 for no effect and ±100 for the full control effect
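Parasite growth measured via integrated firefly luciferase reporter in P. falciparum. Infected erythrocytes at 2% hematocrit, 0.05% parasitemia final were treated 96 hours at 37 C under 5% CO2, and luminescence was read.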
CHX counter: counter-screen hit for Shiga toxin inhibitors, cycloheximide. cell reporter, cycloheximide protein synthesis inhibition counterscreen. max response, %. hit rate 12% among 300,000. AID 2314; in the data active = max response mostly above about 13%, no sharp cut-off; inactive = mostly below about 14%; also: read at 38.3 µM for the half of the compounds with a filed dose; 0% is about no effect
Pf growth 48h: P. falciparum growth inhibition at 48 hours (one generation). P. falciparum luciferase growth in erythrocytes, 48 h. Potency, µM (series often up to 28.7 µM), without a hit: top-dose activity change, negative = inhibition, actives largely listed as inhibitors. hit rate 5.9% among 310,000. AID 504832; active = well fitted inhibition curve with a large enough effect; inconclusive = small, poorly fitted or top-dose-only effect, or another doubt; inactive = no such curve, though single readings can be large or run the other way; also: potency is read from the fitted curve at half-maximal effect; % is scaled to controls: 0 for no effect and ±100 for the full control effect
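First compound was added to culture medium, then infected red cells at 0.1% parasitemia and 2% hematocrit (final). After incubation at 37 C under 5% CO2, luciferase detection reagent was dispensed and light output recorded.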
Shiga toxin inh: blocks Shiga toxin action in Vero cells. hit rate 9.2% among 290,000. inhibition, % at 38.7 µM. Vero cells, Shiga toxin protein synthesis inhibition reporter; in the data active = inhibition mostly above about 28%, no sharp cut-off; inactive = mostly below about 43%; also: 0% is about no effect
NS1 inh: influenza NS1 inhibition; Potency, µM (titrated, usually from 46.1 µM), for the others: at the highest dose activity, positive = more growth; AID 2326; hit rate 0.4% among 270,000; also: potency is read from the fitted curve at half-maximal effect; actives are rising curves; nearly all actives have a fitted effect of over 50% in size
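Growth recovery, yeast-based: influenza A NS1 expressed in S. cerevisiae causes slow growth, and suppressors are detected by OD600. The parent strain without NS1 is used as positive control.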
SARS PLpro yeast: inhibitors of SARS-CoV papain-like protease in yeast; S. cerevisiae expressing SARS-CoV PLpro, growth rescue; Potency, µM (titrated, usually from 32.9 µM), for inactives: top-dose activity, positive = growth rescue, actives largely listed as activators; hit rate 0.19% among 330,000; also: potency is read from the fitted curve at half-maximal effect; 0% is about no effect; nearly all actives have a fitted effect of over 55% in size
Active calls of the source: *; [ ] = another dose, or the depositor's remark. An excerpt weighted towards active compounds, which were near 21% of everything screened. Unless noted, calls follow the shape of the full dose curve.

Cc1nc(N2CCN(Cc3ccccc3)CC2)nc2c1C(=O)CC(C)C2 (stereo not given) was read as CHX counter 1, Pf growth 48h 0%, Shiga toxin inh -11, NS1 inh 5% and SARS PLpro yeast -1%.
Screening CCC1CCc2sc(C(=O)NCC(c3ccccc3OC)N3CCCC3)cc2C1 (stereo not given) returned Pf growth 96h 9.3µM*, Pf growth 48h 10µM* and SARS PLpro yeast 0%.
`COc1cc2c(cc1NC(=O)COC(=O)C(CCSC)NC(=O)c1ccccc1Cl)oc1ccccc12` (stereo not given) gave Pf growth 96h 81%, CHX counter 15, Pf growth 48h 36%, Shiga toxin inh active, NS1 inh -2% and SARS PLpro yeast 13%.
O=C(O)c1c(-c2ccc(Cl)cc2)cn2ccccc12 was read as Pf growth 96h 100%, CHX counter 8, Pf growth 48h 91%, Shiga toxin inh 16 and SARS PLpro yeast -1%.
`CCOC(=O)CSc1nc2cccnc2n1C` gave Pf growth 96h inconclusive, CHX counter 14, Pf growth 48h 7%, Shiga toxin inh 9, NS1 inh -6% and SARS PLpro yeast 1%.
Screening COCCN1C(=O)C(=O)/C(=C(/O)c2ccc(C)cc2)C1c1ccccn1 (stereo not given) returned Pf growth 96h 3.3µM*, CHX counter 13, Pf growth 48h -3%, Shiga toxin inh 22, NS1 inh 2% and SARS PLpro yeast 0%.
For CCCNC(=O)Nc1ccc(C(F)(F)F)cc1 the results were Pf growth 96h inconclusive, CHX counter 18*, Pf growth 48h 7%, Shiga toxin inh 43*, NS1 inh -4% and SARS PLpro yeast -3%.
CCOC(=O)c1c(C)[nH]c(C(=O)COC(=O)C2CC2C)c1C (stereo not given) was read as Pf growth 96h 85%, CHX counter 47*, Pf growth 48h 92%, Shiga toxin inh 60*, NS1 inh 4% and SARS PLpro yeast -1%.
For O=C(NCc1ccccc1)C1(C(F)(F)F)C/C(=C\Cc2ccccc2)CCCO1 (stereo not given) the results were CHX counter 10 and Shiga toxin inh 22.
Cc1ccccc1NC(=O)Nc1ccc2c(c1)CCC2 was read as Pf growth 96h -20%, CHX counter 28*, Pf growth 48h 94%, Shiga toxin inh 104*, NS1 inh 0% and SARS PLpro yeast inconclusive.
Screening Cc1nc2ccc(NC(=O)c3cccnc3)cc2s1 returned Pf growth 96h 23%, CHX counter 8, Pf growth 48h 2%, Shiga toxin inh 55 and SARS PLpro yeast -3%.
Screening O=C(CN1CCN(Cc2cccc(F)c2)CC1)NCc1ccccc1 returned Pf growth 96h 8%, CHX counter -1, Pf growth 48h -6%, Shiga toxin inh -8, NS1 inh 7% and SARS PLpro yeast 6%.
For O=C(CC1NCCC[C@H]1O)Cn1cnc2cc(Br)c(Cl)cc2c1=O (stereo not given in full) the results were Pf growth 96h inconclusive and Pf growth 48h 0.6µM*.
CCCOc1ccc(C(=O)N2CCN(Cc3ccc4c(c3)OCO4)CC2)cc1 was read as Pf growth 96h 265%, CHX counter 2, Pf growth 48h -1%, Shiga toxin inh 2, NS1 inh -48% and SARS PLpro yeast -7%.
`O=C1c2ccccc2C(=O)N1CCCOc1ccccc1` gave CHX counter 39*, Pf growth 48h 53%, Shiga toxin inh 90*, NS1 inh -13% and SARS PLpro yeast -7%.
`COc1cc(C(=O)OC2CC3CCC2(C)C3(C)C)ccc1OC(C)=O` (stereo not given) gave Pf growth 96h inconclusive, CHX counter 16*, Pf growth 48h inconclusive, Shiga toxin inh -4, NS1 inh -3% and SARS PLpro yeast -3%.
CC(C)C[C@H]1CN=C(Nc2ccccc2)N1CC1CCCCCC1 was read as Pf growth 96h 10µM*, Pf growth 48h inconclusive and SARS PLpro yeast 4%.
Screening CCOC(=O)N1CCN(Cc2nc3cc(NC(=O)c4cccs4)ccc3n2C)CC1 returned Pf growth 96h 0%, CHX counter 5, Pf growth 48h inconclusive, Shiga toxin inh -5, NS1 inh -34% and SARS PLpro yeast -2%.
For CCn1c(SCC(=O)NC(C)(C)C)nnc1-c1ccccn1 the results were Pf growth 96h inconclusive, CHX counter 3, Shiga toxin inh 35, NS1 inh 8% and SARS PLpro yeast 0%.
`Cc1ccc(-c2cc(C(=O)N3CCCC3)no2)cc1` gave Pf growth 96h 10%, CHX counter 28, Pf growth 48h 45%, Shiga toxin inh active, NS1 inh 0% and SARS PLpro yeast -10%.
For O=C(Nc1ccc(Br)cc1)c1ccc(F)c(S(=O)(=O)NC2CCCCCC2)c1 the results were CHX counter 5 and Shiga toxin inh 10.
Cc1ccc(NC(=O)c2cccs2)cc1NC(=O)c1cccc(F)c1 was read as Pf growth 96h inconclusive, CHX counter 7, Pf growth 48h 9%, Shiga toxin inh 10, NS1 inh 12% and SARS PLpro yeast 9%.
For O=C(Cn1ccc([N+](=O)[O-])n1)N1CCCc2ccccc21 the results were Pf growth 96h 196%, CHX counter 54*, Pf growth 48h 140%, Shiga toxin inh 127*, NS1 inh 17% and SARS PLpro yeast -1%.
COc1ccc(OC)c(-c2csc(CCn3nc(C)cc3C)n2)c1 was read as Pf growth 96h -2%, CHX counter 3, Pf growth 48h -10%, Shiga toxin inh -6 and SARS PLpro yeast -1%.
For C[C@@]12CCC=C[C@H]1[C@H](c1ccc(/C=C/c3ccccc3)cc1F)N(Cc1ccccc1)C2=O the results were Pf growth 96h inconclusive, CHX counter 7, Pf growth 48h 12µM*, Shiga toxin inh 9, NS1 inh 20% and SARS PLpro yeast -2%.
O=C(/C=C/c1ccc(F)cc1)N1CCN(c2ncccn2)CC1 was read as Pf growth 96h -15%, CHX counter 24*, Pf growth 48h -6%, Shiga toxin inh 71* and SARS PLpro yeast 6%.
COc1ccc2[nH]c(C)c(CCN(Cc3cccs3)C(=S)Nc3ccccc3)c2c1 was read as Pf growth 96h 0.41µM*, CHX counter -1, Pf growth 48h 0.83µM*, Shiga toxin inh 15, NS1 inh inconclusive and SARS PLpro yeast -1%.
